# F-actin modifier = modifiers of F-actin cytoskeleton organization, primary screen, imaging, HUVEC, phalloidin staining, high-content imaging; HUVEC TNFa F-actin phalloidin imaging; inhibition, % at 2 µM; 91,000 tested, 0.18% active; AID 836, 2007;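 active = inhibition above the batch mean plus 3 SD and confirmed as a hit by visual image inspection, cut at about 30% in these data, passing the limit was not always enough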
# HUVEC tox TNFa = cytotoxicity in TNFa-stimulated HUVEC, primary screen, cytotoxicity control for VCAM1 expression modulator project, imaging, Hoechst nuclei count; HUVEC TNFalpha-stimulated, Hoechst cell count; cell count reduction, % at 2 µM; 93,000 tested, 0.17% active;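 active = cell count reduction exceeding the screen mean by over 5 SD, scaled to untreated wells per plate, cut at about 78% in these data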;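 note: cells counted after 24 h of TNF alpha exposure following the 1 h pretreatment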
# E-sel TNF inh = E-selectin induction blockers in HUVEC – imaging, immunofluorescence, high content, primary screen | inhibition, % at 2 µM | 120,000 tested, 0.71% active | AID 1246, 2008 | HUVEC TNFa-induced E-selectin immunofluorescence;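 active = inhibition above the batch mean plus 3 SD, and confirmed as a hit on visual image review, cut at about 43% in these data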;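 note: 0% = TNF-stimulated DMSO wells and 100% = unstimulated control wells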
# VCAM1 TNFa inh = inhibitors of TNFa-induced VCAM1 expression, primary screen, imaging, HUVEC, TNFa stimulus, immunofluorescence; HUVEC TNFa-induced VCAM-1 immunofluorescence, high-content imaging; inhibition, % at 2 µM; 95,000 tested, 0.48% active; AID 802, 2007;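 active = inhibition above the batch mean plus 3 SD, with images confirmed as a hit by eye, cut at about 37% in these data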;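 note: 0% = TNF-stimulated DMSO wells and 100% = unstimulated control wells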
# * = called active by the depositor; u = inconclusive; x = not tested or not shown. In the library only some 1% were active in any assay of this set; here they are far more common.
SMILES,F-actin modifier,HUVEC tox TNFa,E-sel TNF inh,VCAM1 TNFa inh
CCOc1cc(NC(=O)c2ccco2)c(OCC)cc1NC(=O)CCC(=O)NCc1cccnc1,u,100*,11,u
Cc1ccc(S(=O)(=O)CCSc2nc(C)cc(C(F)(F)F)c2C#N)cc1,2,-3,5,14
c1ccc(Oc2ccc(-c3ccnc4nc(N5CCN(c6ccccc6)CC5)nn34)cc2)cc1,21,-8,53*,30
O=C(O)CN1C(=O)C2(OCCCO2)c2ccccc21,-8,5,-2,9
Cc1ccc(N(C)C(=O)N2CCN(S(=O)(=O)c3ccc4ccccc4c3)CC2)cc1,9,-17,-77,-10
COc1ccccc1-n1cnc2cc(NCc3ccco3)ccc21,-29,19,-17,40*
CCOC(=O)N1CCC(NC(=O)c2ccc3c(=O)n4c(nc3c2)CCCC4)CC1,36,4,64*,-2
COc1ccccc1CNC(=O)CSc1nc(N)c(C#N)c(-c2cccs2)c1C#N,-2,-13,x,11
CCc1ccccc1NC1c2ccccc2C(=O)N1Cc1ccco1 (stereo unspecified),x,x,-17,x
O=C(/C=C\Nc1cccc(F)c1)c1cccs1,40,-31,70*,3
CCOC(=O)C1=C(CC)OC(N)=C(C#N)C1c1cc(OC)ccc1OC (stereo unspecified),x,x,94*,x
COc1ccc(C(C)(C)C)cc1S(=O)(=O)N1CCN(C)CC1,21,-22,11,93*
CC(=O)c1cc(OC(=O)N2CCOCC2)ccc1OC(=O)N1CCOCC1,x,-41,-32,1
COCCCNCCCOc1ccc(C(C)(C)c2ccccc2)cc1,x,x,-29,x
Cc1ncc(CO)c2cc(C(N)=O)c(=Nc3ccccc3)oc12,36*,-7,11,19
C=CCNS(=O)(=O)c1nc(C)c(Cl)c(C)c1C#N,x,x,79*,x
CS(=O)(=O)N1CCc2cc(-c3csc(NC(=O)Cc4cccs4)n3)ccc21,48,-34,93*,-3
O=C(Oc1ccc2ccc(=O)oc2c1)N1CCOCC1,-29,79*,x,90*
COC(=O)C1=C(C)N(c2cccc(C)c2)C(=O)/C1=C\c1cccs1,7,-14,-52,8
Cc1cccc(NC(=S)NCCc2ccc3c(c2)OCCO3)c1C,x,x,-13,x
CCOC(=O)Cc1csc(SCC(=O)/C(C#N)=C(\C)N)n1,22,79*,14,59*
Cc1ccc(N/N=C/c2ccc3c(c2)OCCO3)cc1Cl,x,x,-7,x
CCC(CC)C(=O)c1c[nH]c(C(=O)NCCCN2CCOCC2)c1,14,-10,86*,-25
Cc1ccc(O)c(NC(=S)NC(=O)c2ccc(-c3ccc(Cl)cc3)o2)c1,9,-10,55*,5
O=C1NCCCc2c1oc1cc(Br)c(O)c(Br)c21,x,x,97*,x
SMILES,F-actin modifier,HUVEC tox TNFa,E-sel TNF inh,VCAM1 TNFa inh
O=C(NCc1cccnc1)C(=O)Nc1ccc2c(c1)OCO2,x,x,-18,x
Cn1c(=O)c(=O)n(C)c2cc(S(=O)(=O)N3CCc4ccccc43)ccc21,-11,-16,57*,20
COc1ccc(OC)c(-c2cc(C(=O)Nc3c(C)nn(Cc4ccc(Cl)cc4)c3C)no2)c1,8,7,x,-11
CCOc1ccc(N2C(=O)CC(N3CC(C)OC(C)C3)C2=O)cc1 (stereo unspecified),x,x,-20,x
CNC(=S)N=Nc1c(O)[nH]c2ccc(C(C)C)cc12,x,x,68*,x
CCc1c(O)nc(SCC(=O)Nc2ccc3c(c2)CCC3)[nH]c1=O,-6,-20,3,2
NC(=O)CN(c1ccc(Cl)cc1)S(=O)(=O)c1ccccc1,x,x,-6,x
COCCOC(=O)c1c(NC(=O)CN2CCOCC2)sc(C(N)=O)c1C,-14,-8,72*,0
O=C(N/N=C/C=C/c1ccccc1)c1n[nH]c2c1CCC2,18,25,10,68*
Cc1ccc(S(=O)(=O)c2cc(C#N)c(=O)[nH]c2N)cc1,62*,-23,9,-4
O=C(CCn1nnc2ccccc21)Nc1nnc(Cc2ccc(F)cc2)s1,x,x,47*,x
Nn1c(SCC(=O)N2CCOCC2)nnc1C1CC1,x,x,21,x
COc1ccc(Cn2nnnc2C(c2cccs2)N2CCCCCC2)cc1 (stereo unspecified),-9,24,-27,-1
Cc1cc(S(=O)(=O)N2CCN(c3ccccc3O)CC2)c(C)s1,6,-13,57*,15
Cc1oc2cc3c(C(=O)N4CCN(c5ccccc5)CC4)c(C)oc3cc2c1C(=O)N1CCN(c2ccccc2)CC1,23,-34,1,15
Cc1c(C(=O)OCC(=O)N2CC(=O)Nc3ccccc32)oc2ccc(Br)cc12,-4,-14,-17,-23
COc1ccc(-c2cc3ccc(OCc4nn[nH]n4)cc3oc2=O)cc1OC,14,77,-32,51*
COc1ccc(Cn2c(CCCO)nc3ccccc32)cc1OC,-12,81*,3,0
CC(c1ccco1)N(C(=O)C12CC3CC(CC(C3)C1)C2)c1ccccn1 (stereo unspecified),3,-10,100*,8
Cc1ccc2oc(=O)c3cnn(CC(=O)N4CCCc5ccccc54)c3c2c1,12,-18,x,6
CCOc1ccc2[nH]cc(C(=O)NCCCN3CCOCC3)c(=O)c2c1,x,x,3,x
Cc1cc(C)n(-c2nc3ccccc3nc2N2CCC(C)CC2)n1,-9,-4,-8,12
Cc1nn(C)cc1C1C2=C(CC(C)(C)CC2=O)OC2=C1C(=O)CC(C)(C)C2,x,x,-25,x
Cc1ccccc1CN1C(=O)C2(OCCCO2)c2ccccc21,64*,-30,-5,5
O=C(c1ccc([N+](=O)[O-])cc1)N(Cc1ccc(Cl)cc1)N1C(=O)CCCC1=O,9,3,22,46*
SMILES,F-actin modifier,HUVEC tox TNFa,E-sel TNF inh,VCAM1 TNFa inh
Cn1c(=O)[nH]c(=O)c2c1nc(N1CCN(Cc3ccccc3)CC1)n2CCCc1ccccc1,-58,-17,x,-4
COC(=O)c1cc(OC)c(OC)cc1NC(=O)CSc1ccccc1,12,-10,-6,3
Cn1c(CNc2ccccc2)nc2ccccc21,-14,-6,x,23
CC(/C=N/NC(=O)c1n[nH]c2c1CCC2)=C\c1ccccc1,-10,70,36,67*
CCOC(=O)C(C)Sc1nnc(Cc2cc(=O)[nH]c(=O)[nH]2)n1-c1ccc(Cl)cc1 (stereo unspecified),6,20,x,9
c1ccc(CNC2=NCCC2)nc1,3,1,-7,-3

# Screens (PubChem)
